The results in this text go back to PubChem BioAssay.

Where “and” joins values, the source holds several entries; their conditions need not be identical. Equal entries are not always repeated. Values without a mark were called inactive. Cut-off read from the data, not from the text of the source: active = response above about 15%; inactive = the rest.

A short description of this assay: yeast V-ATPase proton transport modulators, S. cerevisiae, pHLuorin, HTS validation (AID 504600).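 Note: plate controls were DMSO for no effect and reference compound for full effect.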 As to conditions: S. cerevisiae pHLuorin cytosolic pH, at 10 µM, hits give high values.
Take `Cc1nc(-c2coc3c(CN(C)C)c(O)ccc3c2=O)cs1`: the response is -0.21%.

Consider `COCCCN1C(=O)C(=O)/C(=C(/O)c2ccc3c(c2)CC(C)O3)C1c1cccnc1` (centres undefined), for which the response is -1.78%.

On to `O=C(Nc1ccccc1C(=O)N1CCCCCC1)c1ccccc1Cl`, for which the response is -0.64%.

Regarding `Fc1ccc(-c2cc(-c3ccccc3)nc(-n3cccn3)n2)cc1`, the response is 0.43%.

Consider `NS(=O)(=O)c1cc2c(cc1Cl)NC(C(Cl)Cl)NS2(=O)=O` (centres undefined), for which the response is 2.72%.

In the case of `CCC(C(=O)Nc1ccc2c(c1)OCCO2)c1ccccc1` (centres undefined), the response was -0.08%.

As to `c1ccc(CNc2ncnc3nc[nH]c23)cc1`, the response was -1.37%.

Turning to `Cc1cc(/C=N/O)c(C)n1-c1ccc(Br)cc1`, the response is -0.17%.

As for `COc1ccc(/C=C/C(=O)c2cc3cccc(OC)c3oc2=O)cc1`, the response is 1.33%.

For `Cc1ccc(C2=NOC(=O)/C2=C\C=C\c2ccccc2)cc1`, the response is -2.56%.

With `CCc1ccc(/C=C2\Oc3cc(OC(=O)N4CCOCC4)ccc3C2=O)cc1`, the response is 1.83%.

Consider `COc1cc(NC(=S)NN2CCN(C)CC2)cc(OC)c1OC`, for which the response was 2.58%.

As for `C[C@]12CCC3C(CC=C4C[C@@H](O)CC[C@@]43C)C1CCC2[C@]1(C)CCC(=O)O1` (some centres undefined), the response is -0.48%.

For the compound `COC(=O)c1cc(OC)c(OC)cc1NC(=O)CN1C(=O)c2ccccc2C1=O`, the response is -5.26%.

As to `c1ccc(CN(CC2=NCCN2)c2ccccc2)cc1`, the response was -4.75% and 1.48%.

On to `Cc1oncc1C(=O)Nc1ccc(C(F)(F)F)cc1`, for which the response was 6.73%.

Take `Cn1cc(C2N3CC4(C)CN2CC(C)(C3)C4=O)c2ccccc21` (centres undefined): the response is -6.53%.

For `CCCCOc1cc(C(=O)NCCN(CC)CC)c2ccccc2n1`, the response is -31% and -1.46%.

In the case of `O=C(CSCc1ccccc1)NCCCN1CCOCC1`, the response is 3.45%.

As to `COC(=O)c1ccc(OCCCCN2CC(C)OC(C)C2)cc1` (centres undefined), the response is 2.09%.

For `CCOc1ccc(C(=O)NC(C)C2COc3ccccc3O2)cc1` (centres undefined), the response is -8.02%.

In the case of `CSCC[C@H](NC(=O)OC(C)(C)C)C(=O)N1CCC(C(=O)N[C@@H](C)C(=O)O)CC1`, the response is -1.98%.

Regarding `O=C(N/C(=C/C=C\c1ccccc1)C(=O)N1CCOCC1)c1ccc(Br)cc1`, the response is 2.4%.

Regarding `COc1ccc2[nH]c(=O)c(CN(C(=O)c3ccco3)C(C)C)cc2c1`, the response is -5.39%.

On to `COc1cc(-c2cccs2)cc(=O)c2c(C)oc(C)c12`, for which the response was -7.46%.

Consider `CCC(=O)O[C@]1(C(=O)CCl)[C@@H](C)C[C@H]2[C@@H]3CCC4=CC(=O)C=C[C@]4(C)[C@@]3(F)[C@@H](O)C[C@@]21C`, for which the response is -2.3%.

`COCCN(CCOC)Cc1c(C)[nH]c2c(C)c(C)ccc2c1=O`: the response is 5.64%.

As to `COc1ccccc1/C=C/C(=O)OCCN1CCOCC1`, the response was -0.97%.

Turning to `c1ccc(Cn2nnc3cnccc32)cc1`, the response was 0.84%.

On to `Nc1cnn(C2OC(CO)C(O)C2O)c(=O)n1` (centres undefined), for which the response was 0.15%.

With `Cc1ccc(C(=O)Nc2ccccc2C(=O)NC(C(=O)O)C(C)C)cc1` (centres undefined), the response was 0.12%.

`NC(CO)C(=O)NNCc1ccc(O)c(O)c1O` (centres undefined): the response was -0.21%.

With `CC12CCCCN1CCCc1c2[nH]c2ccccc12` (centres undefined), the response is 0.15%.

In the case of `CN(C)CCN(Cc1ccc(Cl)cc1)c1ccccn1`, the response was -5.25%.

As for `CSc1cccc(NC(=O)/C=C/c2ccccc2)c1`, the response was 1.17%.

Turning to `Cc1oc2cc(O)cc(O)c2c(=O)c1-c1ccc2c(c1)OCCCO2`, the response is 0.59%.

As for `CNC(=O)Oc1ccc2c(c1)[C@]1(C)CCN(C)[C@@H]1N2C`, the response is -0.59%.

As for `CCCCNc1ccc(C(=O)OCCN(C)C)cc1`, the response is -3.28%.

Consider `O=C(COc1cc(O)c2c(=O)c3ccccc3oc2c1)OCc1ccccc1`, for which the response is 4.03%.
